The record followed here is PubChem BioAssay (NCI).

The panel holds about 79,000 compounds, 15% with a hit somewhere; the sample as a whole holds those more often. A number with no mark means an inactive call. Activity calls are given as the source filed them. No stated cut-off is given here; in the data, active means growth inhibition above about 70%; inactive means the rest.

The nature of experiment [1]: NCI Yeast Anticancer Drug Screen. Data for the rad50 strain (AID 155).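 Further: 0% = growth of vehicle-only cultures of the same strain.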 Particulars: S. cerevisiae rad50 strain growth inhibition; at 50.0 µM; hits give high values. An outline of the steps:
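Inhibition values express reduced yeast growth in compound-treated cultures relative to vehicle-treated controls.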

The nature of experiment [2]: NCI Yeast Anticancer Drug Screen. Data for the mec2-1 strain (AID 157). Particulars: S. cerevisiae mec2-1 strain, at 50.0 µM, hits give high values. The gist of the method:
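Each compound was tested on mec2-1 yeast, a strain altered in DNA damage repair or cell cycle control. Growth inhibition is reported relative to vehicle.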

A short description of experiment [3]: NCI Yeast Anticancer Drug Screen. Data for the sgs1 mgt1 strain (AID 161).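 Further: 0% = growth of cultures given vehicle only.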 Particulars: S. cerevisiae sgs1 mgt1 strain, at 50.0 µM, hits give high values. An outline of the steps: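 Test agents were incubated with a DNA-repair-mutant yeast strain. Growth was then read and compared against vehicle-treated controls.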
Experiment [4] in a line: NCI Yeast Anticancer Drug Screen. Data for the cln2 rad14 strain (AID 165).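 Further: 0% = growth equal to vehicle treated cultures.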 Particulars: S. cerevisiae cln2 rad14 strain, at 50.0 µM, hits give high values. An outline of the steps: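 Test compounds were added to cln2 rad14 yeast cultures; inhibition of growth was then determined by comparison with vehicle treatment.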
A short description of experiment [5]: NCI Yeast Anticancer Drug Screen. Data for the bub3 strain (AID 167). The settings on record: S. cerevisiae bub3 mutant strain, at 50.0 µM, hits give high values. An outline of the steps: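 Steps: expose the mutant yeast strain to compound; grow alongside vehicle-treated cultures; measure growth; express inhibition against the vehicle cultures.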
Experiment [6] in a line: NCI Yeast Anticancer Drug Screen. Data for the mlh1 rad18 strain (AID 175). Particulars: S. cerevisiae mlh1 rad18 strain growth inhibition; at 50.0 µM; hits give high values. An outline of the steps: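 Inhibition values reflect reduced growth of mutant yeast versus vehicle-treated controls following compound exposure; the mutations affect DNA damage repair.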

In the case of `CC(NC(=O)C(OC(=O)C(C)NC(=O)OC(C)(C)C)C(C)C)C(=O)OC(C(=O)O)C(C)C` (stereo unspecified), the growth inhibition in experiment [1] is -24.2%; in experiment [2], 10.3%; in experiment [3] it was -5.75%; in experiment [4] it was -1.1%; in experiment [5] it was 2.1%; in experiment [6], -7.15%.
In the case of `CCOC(CO)OCC`, the growth inhibition in experiment [1] was 28.9%; in experiment [2] it was -0.25%; in experiment [3], -3.4%; in experiment [4] it was 8.95%; in experiment [5] it was 13.6%; in experiment [6], -8%.
As to `CN(C)C=Nc1ccc([N+](=O)[O-])cc1`, the growth inhibition in experiment [1] was -7.7%; in experiment [2], -2.65%; in experiment [3], -1.25%; in experiment [4] it was -12.8%; in experiment [5], -0.6%; in experiment [6] it was -5.3%.
Take `CC(=O)NC1C(O)CC(OCCCSCCN)(C(=O)O)OC1C(O)C(O)CO` (stereo unspecified): the growth inhibition was -6.25% in experiment [1]; -22.6% in experiment [2]; -23.1% in experiment [3]; 11.3% in experiment [4]; -16.8% in experiment [5]; -26.5% in experiment [6].
As to `CCCCC(=O)Nc1ccc(S(=O)(=O)O)c(N=NC2C(=O)N(c3ccccc3)N=C2C)c1` (stereo unspecified), the growth inhibition in experiment [1] was 27.1%; in experiment [2], -10.6%; in experiment [3], 5.6%; in experiment [4] it was -13%; in experiment [5] it was -3%; in experiment [6], 15%.
Turning to `COC(=O)C1CCCN1C(=O)c1ccccc1` (stereo unspecified), the growth inhibition in experiment [1] is 3.6%; in experiment [2], -0.4%; in experiment [3], -16.2%; in experiment [4] it was -36.8%; in experiment [5], -5%; in experiment [6], 11.6%.
For `CC(C)Cc1ccc(C(C)CC2=CCC(CN(C)C)C2=O)cc1` (stereo unspecified), the growth inhibition in experiment [1] is 79.2% (active); in experiment [2], 91.5% (active); in experiment [3], 90.2% (active); in experiment [4], 84.4% (active); in experiment [5], 88.7% (active); in experiment [6], 89.3% (active).
In the case of `N#C/C(=C1\OC(N)=C(c2ccc(Cl)cc2)C1=O)c1ccc(Cl)cc1`, the growth inhibition in experiment [1] was 2.9%; in experiment [2] it was -8.45%; in experiment [3], 6.8%; in experiment [4], 18.4%; in experiment [5], 2.15%; in experiment [6] it was 9.2%.
For the molecule `CN(C)c1ccc(/C=C(/C(=O)O)c2csc(-c3nc(/C(=C\c4ccc(N(C)C)cc4)C(=O)O)cs3)n2)cc1`, the growth inhibition in experiment [1] is 34.8%; in experiment [2], 9.45%; in experiment [3], 10.2%; in experiment [4], -19.8%; in experiment [5] it was 13.2%; in experiment [6], 25.4%.
With `Cc1ccc2nc(C)ccc2c1`, the growth inhibition in experiment [1] was -38.2%; in experiment [2] it was -23.2%; in experiment [3], -2.7%; in experiment [4], -16.1%; in experiment [5] it was -0.2%; in experiment [6] it was -3.4%.
In the case of `CC(C)CCNc1ncnc2[nH]ncc12`, the growth inhibition in experiment [1] is -16.5%; in experiment [2], -31.7%; in experiment [3], -26.2%; in experiment [4], -35.1%; in experiment [5], -13.8%; in experiment [6], -18.4%.
With `CCOC(=O)CCC1(C(=O)OC)C(=O)CCCCCCCC1C(=O)OC` (stereo unspecified), the growth inhibition in experiment [1] is -1.85%; in experiment [2] it was -5.65%; in experiment [3], 20.3%; in experiment [4], 20.6%; in experiment [5] it was 19.4%; in experiment [6], 7.3%.
As to `COc1ccc(C(=O)N/N=C/c2ccccc2Cl)cc1`, the growth inhibition in experiment [1] was 1%; in experiment [2] it was 0.45%; in experiment [3], 19.1%; in experiment [4] it was -10.6%; in experiment [5] it was 19.4%; in experiment [6], 18.4%.
For `COC(=O)C1(Cc2ccc3c(c2)CCC3)Cc2cc3c(cc2C1)CCC3`, the growth inhibition in experiment [1] is -16.1%; in experiment [2], 15.7%; in experiment [3] it was -40.2%; in experiment [4] it was 15.8%; in experiment [5], -0.35%; in experiment [6], -21.6%.
On to `Nc1ccccc1OCC(=O)Nc1c(N)ncnc1N`, for which the growth inhibition in experiment [1] was 0.4%; in experiment [2], -6.35%; in experiment [3] it was 6.85%; in experiment [4], 2.95%; in experiment [5] it was 5.9%; in experiment [6], -3.8%.
Consider `COc1ccc(CCC(C)(O)c2ccccc2)cc1` (stereo unspecified), for which the growth inhibition in experiment [1] was 11.7%; in experiment [2], -1.35%; in experiment [3] it was 11.2%; in experiment [4], -1.05%; in experiment [5] it was 41.9%; in experiment [6], -2.55%.
Take `CC(=O)Nc1c(Cl)cc2c(c1Cl)Cc1cc(N(C)C)ccc1-2`: the growth inhibition in experiment [1] was -13.6%; in experiment [2], -0.35%; in experiment [3], 0.5%; in experiment [4], 6.25%; in experiment [5], 1.75%; in experiment [6] it was -9.25%.
For the molecule `[Fe+2].[NH-]C(Cc1ccc(O)cc1)C(=O)O.[NH-]C(Cc1ccc(O)cc1)C(=O)O` (stereo unspecified), the growth inhibition in experiment [1] was 15.1%; in experiment [2] it was 8.25%; in experiment [3], 24.1%; in experiment [4], 23.4%; in experiment [5] it was -2.4%; in experiment [6] it was 30.1%.
Regarding `CCCC(C)(O)C(C)(C)C` (stereo unspecified), the growth inhibition in experiment [1] was 6.85%; in experiment [2] it was 8.65%; in experiment [3] it was 8%; in experiment [4], 11.7%; in experiment [5], 28.8%; in experiment [6] it was -2.15%.
Consider `O=[N+]([O-])c1cc2c(cc1O)[nH]c1cccc([N+](=O)[O-])c12`, for which the growth inhibition in experiment [1] was -2.25%; in experiment [2] it was -11.4%; in experiment [3] it was -42.5%; in experiment [4] it was 21.1%; in experiment [5], -15.8%; in experiment [6], -22.6%.
On to `COc1cc(C(=O)NC(=S)Nc2csc(-c3ccc(F)cc3)n2)cc(OC)c1OC`, for which the growth inhibition is 14.9% in experiment [1]; -12.8% in experiment [2]; 8.65% in experiment [3]; 16.9% in experiment [4]; -0.75% in experiment [5]; 11.7% in experiment [6].
